Records with an inconclusive call do not appear. Active and inactive are the calls of the source. Calls follow the shape of the dose curve; as a rule, active = well fitted curve in the direction sought with a large enough effect; inconclusive = small, poorly fitted or top-dose-only effect, or another doubt; inactive = no such curve, though single readings can be large; an effect the other way counts as inactive or inconclusive.
Columns and labels:
NIH3T3 = assay: Cytotoxic Profiling of Annotated Libraries Using Quantitative High-Throughput Screening (AID 1296008); conditions: Five cell lines viability, CellTiter-Glo ATP luminescence, 48-72 h; max response: stronger effect = lower value; also: nearly all actives have a fitted effect of over 60% in size
In short: (§1)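 Cytotoxicity was measured as CellTiter-Glo ATP luminescence, read after 10 min at room temperature. Compound treatment of the cells lasted 48 or 72 hr at 37 degrees Celsius in a qHTS format.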

HEK293T [1] = assay: qHTS assay to identify novel small-molecules to repurpose for Merkel cell carcinoma treatment (AID 1296009); conditions: MCC and control cell lines, CellTiter-Glo viability, 72 h; at 44.8 µM (top of the series) unless noted; also: nearly all actives have a fitted effect of over 60% in size; also: potency is read from the fitted curve at half-maximal effect
In short: (§2)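 Cell viability, measured as CellTiter-Glo luminescence, was normalized between DMSO and no-cell wells. The cells had been exposed to 8- or 11-point compound dilutions for 72 hr at 37 degree celsius.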

MCC-13 = assay: as above; conditions: MCC and control cell lines, CellTiter-Glo viability, 72 h; series mostly up to 46 µM
In short: as §2

MCC-26 = assay: as above; conditions: MCC and control cell lines, CellTiter-Glo viability, 72 h; series mostly up to 46 µM
In short: as §2

MKL-1 = assay: as above; conditions: MCC and control cell lines, CellTiter-Glo viability, 72 h; series mostly up to 46 µM
In short: as §2

MKL-2 = assay: as above; conditions: MCC and control cell lines, CellTiter-Glo viability, 72 h; series mostly up to 46 µM
In short: as §2

UISO = assay: as above; conditions: MCC and control cell lines, CellTiter-Glo viability, 72 h; series mostly up to 46 µM
In short: as §2

WaGa = assay: as above; conditions: MCC and control cell lines, CellTiter-Glo viability, 72 h; series mostly up to 46 µM
In short: as §2

C33A = assay: Primary qHTS to identify gynecologic anti-cancer compounds using libraries of approved drugs and bioactive compounds (AID 1345084); conditions: Gynecologic cancer cell panel viability, ATPlite luminescence, 48 h; series mostly up to 57.5 µM; also: nearly all actives have a fitted effect of over 55% in size; also: potency is read from the fitted curve at half-maximal effect
In short: (§3)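 ATP-based viability (ATPlite), 1,000 cells/well, 16 h pre-incubation, 48 h compound at 37 C, 5% CO2, 15 min RT before read.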

CAOV3 = assay: as above; conditions: Gynecologic cancer cell panel viability, ATPlite luminescence, 48 h; series mostly up to 57.5 µM
In short: as §3

CASKI = assay: as above; conditions: Gynecologic cancer cell panel viability, ATPlite luminescence, 48 h; series mostly up to 57.5 µM
In short: as §3

Es-2 = assay: as above; conditions: Gynecologic cancer cell panel viability, ATPlite luminescence, 48 h; series mostly up to 57.5 µM
In short: as §3

HeLa = assay: as above; conditions: Gynecologic cancer cell panel viability, ATPlite luminescence, 48 h; series mostly up to 57.5 µM
In short: as §3

Hek293T [2] = assay: as above; conditions: Gynecologic cancer cell panel viability, ATPlite luminescence, 48 h, control line for the selectivity index; series mostly up to 57.5 µM
In short: as §3

JEG-3 = assay: as above; conditions: Gynecologic cancer cell panel viability, ATPlite luminescence, 48 h; series mostly up to 57.5 µM
In short: as §3

OV90 = assay: as above; conditions: Gynecologic cancer cell panel viability, ATPlite luminescence, 48 h; series mostly up to 57.5 µM
In short: as §3

PA-1 = assay: as above; conditions: Gynecologic cancer cell panel viability, ATPlite luminescence, 48 h; series mostly up to 57.5 µM
In short: as §3

HACAT = assay: qHTS assay to identify novel small-molecules to repurpose for Merkel cell carcinoma treatment (AID 1296009); conditions: MCC and control cell lines, CellTiter-Glo viability, 72 h; at 44.8 µM (top of the series) unless noted; also: nearly all actives have a fitted effect of over 60% in size; also: potency is read from the fitted curve at half-maximal effect
In short: as §2

KB-3-1 = assay: Cytotoxic Profiling of Annotated Libraries Using Quantitative High-Throughput Screening (AID 1296008); conditions: Five cell lines viability, CellTiter-Glo ATP luminescence, 48-72 h; max response: stronger effect = lower value; also: nearly all actives have a fitted effect of over 60% in size
In short: as §1
% is scaled to controls: 0 for no effect and ±100 for the full control effect.

NC(=O)c1ccccc1O
inactive: max response (NIH3T3) -3.05% | outcome (HEK293T [1]) | Potency (MCC-13) | Potency (MCC-26) | Potency (MKL-1) | Potency (MKL-2) | Potency (UISO) | Potency (WaGa) | Potency (C33A) | Potency (CAOV3) | Potency (CASKI) | Potency (Es-2) | Potency (HeLa) | Potency (Hek293T [2]) | Potency (JEG-3) | Potency (OV90) | Potency (PA-1)

C[C@@H](O)[C@H]1C(=O)N2C(C(=O)O)=C(S[C@@H]3CN[C@H](CNS(N)(=O)=O)C3)[C@H](C)[C@H]12
inactive: max response (NIH3T3) 3.07% | outcome (HACAT) | Potency (MCC-13) | Potency (MCC-26) | Potency (MKL-1) | Potency (MKL-2) | Potency (UISO) | Potency (WaGa) | Potency (C33A) | Potency (CASKI) | Potency (Es-2) | Potency (HeLa) | Potency (Hek293T [2]) | Potency (JEG-3) | Potency (OV90) | Potency (PA-1)

O=C1C(O)=C(O)C(=O)C(O)=C1O
inactive: max response (NIH3T3) -17.6% | outcome (HEK293T [1]) | Potency (MCC-13) | Potency (MCC-26) | Potency (MKL-1) | Potency (MKL-2) | Potency (UISO) | Potency (WaGa) | Potency (C33A) | Potency (CAOV3) | Potency (CASKI) | Potency (Es-2) | Potency (Hek293T [2]) | Potency (JEG-3) | Potency (OV90)

O=C(Oc1cccc2cccnc12)c1ccccc1
inactive: max response (KB-3-1) 6.72% | Potency (MKL-1) | Potency (CAOV3) | Potency (CASKI) | Potency (Es-2) | Potency (HeLa) | Potency (Hek293T [2]) | Potency (JEG-3) | Potency (OV90)

CCN(CC)CCOc1ccc2c(c1)C(=O)c1cc(OCCN(CC)CC)ccc1-2
active: Potency (MKL-1) 13.3 µM | Potency (MKL-2) 2.37 µM | Potency (WaGa) 15 µM | Potency (C33A) 17.8 µM | Potency (OV90) 12.6 µM
inactive: max response (KB-3-1) 41.3% | Potency (MCC-26) | Potency (HeLa)

NC(=O)C1(N2CCCCC2)CCN(CCCC(=O)c2ccc(F)cc2)CC1
inactive: max response (NIH3T3) -2.39% | outcome (HACAT) | Potency (MCC-13) | Potency (MCC-26) | Potency (MKL-1) | Potency (MKL-2) | Potency (UISO) | Potency (WaGa) | Potency (C33A) | Potency (CASKI) | Potency (Es-2) | Potency (HeLa) | Potency (Hek293T [2]) | Potency (JEG-3) | Potency (OV90) | Potency (PA-1)

Cc1cn([C@H]2C[C@H](F)[C@@H](CO)O2)c(=O)[nH]c1=O
inactive: max response (NIH3T3) -16.7% | outcome (HACAT) | Potency (MCC-13) | Potency (MCC-26) | Potency (MKL-1) | Potency (MKL-2) | Potency (UISO) | Potency (WaGa) | Potency (C33A) | Potency (CAOV3) | Potency (CASKI) | Potency (Es-2) | Potency (HeLa) | Potency (Hek293T [2]) | Potency (JEG-3) | Potency (OV90) | Potency (PA-1)

CC(C)(C)NCC(O)COc1cccc2c1C[C@H](O)[C@H](O)C2 (stereo not given in full)
inactive: max response (NIH3T3) -4.22% | outcome (HACAT) | Potency (MCC-13) | Potency (MCC-26) | Potency (MKL-1) | Potency (MKL-2) | Potency (UISO) | Potency (WaGa) | Potency (C33A) | Potency (CAOV3) | Potency (CASKI) | Potency (Es-2) | Potency (HeLa) | Potency (Hek293T [2]) | Potency (JEG-3) | Potency (OV90) | Potency (PA-1)
